Screening results deposited in PubChem by National Center for Advancing Translational Sciences (NCATS).
Hits are enriched below; roughly 6.2% of the tested compounds scored in any of these assays.
HT1080NT lethal = qHTS for induction of synthetic lethality in tumor cells producing 2HG: qHTS for the HT-1080-NT fibrosarcoma cell line; 360,000 tested, 1.6% active; HT-1080-NT fibrosarcoma viability, CellTiter-Glo ATP luminescence, 48 h; Potency, µM (titrated, usually from 46.1 µM), most hits filed as cytotoxic;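 note: NT is the 2HG producing partner of a matched IDH1 knockdown line; nearly all actives have a fitted effect of over 55% in size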
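A 48-hour cytotoxicity screen used HT-1080-NT cells plated 2 hours before compound delivery. ATP-based CellTiter-Glo luminescence measured viability, normalized to DMSO and no-cell controls.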
KB-3-1 tox = qHTS assay for MDR1-selective chemotherapeutics: Primary screen using the parental adenocarcinoma cell KB-3-1 | KB-3-1 viability, CellTiter-Glo ATP luminescence, 72 h | Potency, µM (highest dose often 46.1 µM), most hits filed as cytotoxic | 400,000 tested, 1.4% active | AID 1347075, 2019; note: nearly all actives have a fitted effect of over 60% in size
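Screening of KB-3-1 cells (DMEM, 10% FBS, phenol-red free) ran from lowest to highest compound concentration; after 72 h at 37 °C viability was read luminescently and curves fitted.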
KB-V1 cytotox = qHTS assay for MDR1-selective chemotherapeutics: Primary screen using the drug-selected MDR subline cells KB-V1 | KB-V1 MDR cells viability, CellTiter-Glo, 72 h | Potency, µM (series often up to 46.1 µM), hits mostly cytotoxic | 400,000 tested, 3.4% active; note: nearly all actives have a fitted effect of over 60% in size
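Cells of the MDR subline KB-V1 are plated, dosed with compound at multiple concentrations, and incubated 72 h at 37 degrees C; CellTiter-Glo is then added and luminescence read after 10 min.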
HT1080 IDH1KD tx = qHTS for induction of synthetic lethality in tumor cells producing 2HG: qHTS for the HT-1080-IDH1KD cell line. 360,000 tested, 2% active. AID 686971, 2013. Potency, µM (top dose mostly 46.1 µM), usual class: cytotoxic. HT-1080 IDH1 knockdown viability, ATP luminescence, 48 h
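Cytotoxicity counter-line: IDH1KD HT-1080, 48 h, CellTiter-Glo. Curves classed by r2, magnitude and activity.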
ATXN2 expr inh = Primary qHTS for Inhibitors of ATXN expression; Potency, µM (highest dose often 57 µM), hits mostly inhibitors; HEK-293 ATXN2-luciferase reporter, luminescence, 24 h; AID 1745845, 2022; 360,000 tested, 0.72% active; note: nearly all actives have a fitted effect of over 55% in size
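ATXN2-luciferase reporter cells (luciferase flanked by upstream and downstream ATXN2 gene portions) were treated 24 h at 37 °C with compounds at up to 57 uM. SteadyGlo luminescence gave expression; GF-AFC fluorescence gave viability.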
ATXN viability = Viability Counterscreen for Primary qHTS for Inhibitors of ATXN expression | Potency, µM (doses to about 56.7 µM), usual class: cytotoxic | AID 651635, 2014 | 400,000 tested, 0.49% active | S2 cells (HEK-293 line with an ATXN2-luciferase reporter) viability, CellTiter-Fluor protease fluorescence, 24 h; note: nearly all actives have a fitted effect of over 40% in size
Hits are given with their value; - = inactive; ? = inconclusive; . = no result given; [ ] = another dose, or the depositor's remark. Calls come from the whole dose curve; as a rule, active = well fitted curve in the direction sought with a large enough effect; inconclusive = small, poorly fitted or top-dose-only effect, or another doubt; inactive = no such curve, though single readings can be large; an effect the other way counts as inactive or inconclusive.

SMILES	HT1080NT lethal	KB-3-1 tox	KB-V1 cytotox	HT1080 IDH1KD tx	ATXN2 expr inh	ATXN viability
C(=N\Nc1ncnc2sc3c(c12)CCC3)/c1ccncc1	?	?	18µM	?	-	-
CC(C)(C)C(=O)Nc1ccccc1C(=O)Nc1cc(Cl)ccc1Cl	-	-	16.4µM	-	-	-
Cc1ccc(NC(=O)CSc2nnc(-c3ccccc3)n2C)cc1	.	?	-	.	.	.
Cc1ccccc1C(C(=O)NC1CCCCC1)N(C(=O)Cn1ccnc1C)c1cccc(F)c1 (centres undefined)	.	.	.	.	-	.
COc1ccc(-n2c(CCC(=O)O)ccc2-c2ccccc2)cc1	-	-	-	-	-	-
c1ccc2c(c1)CCc1c(-c3ccncc3)n[nH]c1-2	-	13µM	15µM	-	.	-
CCOc1ccc(CNS(=O)(=O)c2cc3c(cc2C)NC(=O)CO3)cc1OC	.	-	-	.	.	.
CS(=O)(=O)N(Cc1ccc(Cl)cc1)c1ccc(C(=O)NCCSc2ccccn2)cc1	-	?	5.8µM	?	-	-
Cc1ccc(C)c(S(=O)(=O)N2CCCCC2CCNC(=O)C(=O)NCc2ccncc2)c1 (centres undefined)	-	?	2.3µM	-	-	?
CCn1c(N2CCN(C(=S)NCC(C)C)CC2)nc2ccccc21	-	-	10µM	-	-	-
COc1cccc(C2NC(=S)NC3=C2CCc2ccccc23)c1 (centres undefined)	-	-	-	-	-	-
CCn1c(COc2cccc(C)c2)nnc1SCC(=O)Nc1cccc(C(=O)OC)c1	-	-	-	-	-	-
Cc1ccc(C(=O)Nc2cccc(C(=O)O)c2)cc1S(=O)(=O)N1CCCCC1	-	-	-	-	12.6µM	-
C=CCn1c(=O)/c(=C/c2ccc(Cl)cc2)s/c1=C(/C#N)c1nnc2n1CCCCC2	-	-	-	-	22.4µM	17.8µM
CCN(CC(=O)Nc1ccccc1OC)C(=O)c1ccc2[nH]c3c(c2c1)CC(C)CC3 (centres undefined)	?	?	-	?	-	-
CC1=CC(C)(C)NC(=S)N1c1ccc(C)c(C)c1	-	?	-	-	-	-
CCOC(=O)c1noc2ncnc(Nc3ccc(C)c(F)c3)c12	.	-	-	.	-	-
COc1ccc(N2CCN(c3ncnc4c3cnn4-c3ccc(C)cc3C)CC2)cc1	-	-	4.6µM	-	-	-
Cc1ccccc1[C@@]1(C)ON(c2ccccc2C(F)(F)F)C1=O	-	?	-	-	?	?
O=[N+]([O-])c1cc(/C=N/OCc2c(Cl)cccc2Cl)ccc1N1CCOCC1	-	?	13µM	-	-	-
O=C(c1ccc(Cl)c(Cl)c1)c1cc(-c2ccccn2)c(N2CCOCC2)s1	-	-	4.11µM	-	-	-
O=C(NC(=S)N1CCCCC1)C12CC3CC(CC(C3)C1)C2	-	-	-	-	-	-
C=CCn1c(=O)n([C@@H]2O[C@H](CO)[C@@H](O)[C@H]2O)c2nc(N)[nH]c(=O)c21	.	.	.	.	-	-
O=C(Nc1ccc2nc(-c3ccccc3)[nH]c2c1)c1ccco1	-	?	-	-	-	-
CCN(CC)C(=O)c1ccc(/C=C/c2c[nH]c3ccccc23)[n+](C)c1	-	-	-	-	-	?
O=C(COc1ccc(F)cc1)N(c1ccccn1)C1CCCCC1	-	-	20.6µM	-	-	-
COC(=O)c1cc2sccc2n1Cc1ccc(F)cc1Cl	.	-	-	.	-	-
CCOC(=O)c1c(C)oc2nc(C)nc(NCc3ccc(OC)cc3)c12	.	-	-	.	-	-
CCOC(=O)N(C(=O)c1ccccc1)c1ccccc1	.	-	-	.	.	.
